Shown are actives, neighbours in structure and some others; about 2.4% of the full set was active somewhere.
D2 antagonist: antagonists of human D2 dopamine receptor; AID 485344; 340,000 compounds, 2% hits; P14416; HEK293 TREx D2 cells, calcium flux, dopamine EC80; inhibition, % at 10 µM; in the data active = inhibition above about 30%; inactive = below that, where a call was filed; also: 0% is about no effect
Target sequence (P14416 whole entry, looked up): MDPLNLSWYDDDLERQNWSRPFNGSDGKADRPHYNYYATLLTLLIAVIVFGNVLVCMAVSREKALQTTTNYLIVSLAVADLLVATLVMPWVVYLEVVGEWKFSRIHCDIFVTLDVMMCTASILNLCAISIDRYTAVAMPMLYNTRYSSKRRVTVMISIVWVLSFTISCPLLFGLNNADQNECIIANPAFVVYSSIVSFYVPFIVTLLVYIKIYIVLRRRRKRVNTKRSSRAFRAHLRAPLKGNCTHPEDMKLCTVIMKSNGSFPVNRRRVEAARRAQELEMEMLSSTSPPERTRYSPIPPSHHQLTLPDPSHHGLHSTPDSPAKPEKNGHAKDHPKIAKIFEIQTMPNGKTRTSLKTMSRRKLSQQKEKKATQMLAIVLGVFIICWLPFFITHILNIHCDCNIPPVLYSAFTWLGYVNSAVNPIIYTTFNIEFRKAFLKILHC
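Read-out: kinetic calcium fluorescence (1 cycle/s) in inducible HEK293 T-REx D2 cells after an EC80 dopamine addition that followed 180 s compound preincubation. Loss of the dopamine response indicates antagonism.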
D2 PAM-1: human D2 receptor positive allosteric modulation; DiscoveRx D2 beta-arrestin cells, luminescence, 90 min; 100% = 57 uM dopamine signal; AID 624464; potentiation, % (test concentration not listed); 360,000 compounds, 0.23% hits; in the data active = potentiation above about 50%
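PathHunter beta-arrestin assay in DiscoveRx D2 cells. Compounds were added with an EC20 of dopamine (50 nM final) for 90 min at 37 deg C. Luminescence was read 1 h after detection reagent, with 57 uM dopamine as the EC100 control.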
D2 ag-1: human D2 receptor agonism in beta-arrestin assay | DiscoveRx PathHunter D2 beta-arrestin, luminescence, 90 min; 100% = 57 uM dopamine signal | activation, % (no concentration beside the values) | 360,000 compounds, 0.084% hits | AID 624465; in the data active = activation above about 40%
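DiscoveRx PathHunter D2 beta-arrestin cells (2,100/well) attached overnight, then compound-stimulated 90 min at 37 C in HBSS/10 mM HEPES/0.1% Tween-20 buffer; beta-galactosidase complementation read by luminescence after 1 h at ambient temperature. Dopamine 57 uM final (EC100) as control.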
D2 PAM-2: D2 dopamine receptor (human) potentiation | HEK293 T-REx D2, calcium flux, EC20 dopamine potentiation | 340,000 compounds, 0.34% hits | P14416 | potentiation, % at 10 µM;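 active = potentiation over 3 SD above the plate norm, cut at about 30% in these data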; also: 0% is about no effect
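Potentiation of an EC20 dopamine calcium response measured kinetically over 180 s, after a preceding 180 s compound-only read flagging agonists. Cells: inducible Hek293 Trex D2 line, 4000/well, cultured overnight at 30 C before dye loading.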
D2 ag-2: agonists of human D2 dopamine receptor; AID 485358; 340,000 compounds, 0.53% hits; activation, % at 2 µM; HEK293 T-REx D2 cells, calcium flux agonist mode; P14416;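 active = activation over 3 SD above normal in the single-dose calcium agonist read, cut at about 30% in these data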; also: 0% is about no effect
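Tetracycline-induced HEK293 Trex cells with D2 receptor force-coupled to calcium signaling, plated overnight at 30 C and loaded with no-wash calcium dye. Calcium flux read kinetically for 180 s after compound addition; responses flag agonists.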
Starred values were filed as active, the others as inactive.

Screening Cn1c(=O)cc(OCC(=O)NCCCN2CCN(c3cccc(Cl)c3)CC2)c2ccccc21 returned D2 antagonist 77*, D2 PAM-1 -11, D2 ag-1 8, D2 PAM-2 -24 and D2 ag-2 69*.
Screening COC(=O)c1ccccc1NC(=O)CSc1nnc(-c2cccnc2)o1 returned D2 antagonist 7, D2 PAM-1 -10, D2 ag-1 -3 and D2 ag-2 -3.
CN(Cc1ccccc1)C(=O)c1cc(-c2cccc(Cl)c2)on1 was read as D2 PAM-2 5 and D2 ag-2 1.
For CCN1CCN(c2nc(Nc3cccc(C)c3)nc(N)c2[N+](=O)[O-])CC1 the results were D2 antagonist 85*, D2 PAM-1 -15, D2 ag-1 -6, D2 PAM-2 -18 and D2 ag-2 0.
For CCOc1ccc(NC(=O)CN(C)C(=O)CC2CCCCC2)cc1OCC the results were D2 antagonist 3, D2 PAM-1 -1, D2 ag-1 3, D2 PAM-2 -11 and D2 ag-2 0.
For COc1ccc(-c2noc(C3CCCN(S(=O)(=O)c4cccc(Cl)c4)C3)n2)cc1OC (centres undefined) the results were D2 antagonist -1, D2 PAM-1 -3, D2 ag-1 -3, D2 PAM-2 13 and D2 ag-2 1.
Screening Cc1ccccc1C(=O)OCCN(C)Cc1ccccc1 returned D2 antagonist 32*, D2 PAM-1 -16, D2 ag-1 -5, D2 PAM-2 -21 and D2 ag-2 -2.
Screening O=C(C1CC1)N1CCc2cc(Br)cc(S(=O)(=O)NC3CCCCC3)c21 returned D2 antagonist 40*, D2 PAM-1 -6, D2 ag-1 -3, D2 PAM-2 -4 and D2 ag-2 0.
Screening CCc1ccc2oc(-c3cccc(NC(=O)C(C)(C)Oc4ccc(Br)cc4)c3)nc2c1 returned D2 PAM-2 21 and D2 ag-2 1.
`Nc1nc(N2CCN(C(c3ccccc3)c3ccccc3)CC2)n[nH]1` gave D2 antagonist -3, D2 PAM-1 4, D2 ag-1 -1, D2 PAM-2 -2 and D2 ag-2 0.
For Nc1ccc(-c2nc3ccc(-c4nc5ccccc5o4)cc3[nH]2)cc1 the results were D2 antagonist -21, D2 PAM-1 65*, D2 ag-1 3, D2 PAM-2 2 and D2 ag-2 0.
For Cc1ccccc1OCc1nc2ccccc2c(=O)n1/N=C/c1cn[nH]c1-c1ccccc1 the results were D2 antagonist 57*, D2 PAM-1 8, D2 ag-1 -2, D2 PAM-2 -2 and D2 ag-2 0.
Screening O=c1c2oc3ccccc3c2n(Cc2ccccc2Cl)c(=O)n1Cc1ccco1 returned D2 PAM-2 7.
`O=C(COc1ccc2ccccc2c1)NNC(=O)c1ccccc1` gave D2 antagonist 48*, D2 PAM-1 -6, D2 ag-1 -3, D2 PAM-2 6 and D2 ag-2 2.
For COc1ccc(C(CNC(=O)c2ccc(C)c(S(=O)(=O)Nc3ccccc3OC)c2)N2CCCC2)cc1 (centres undefined) the results were D2 antagonist 49*, D2 PAM-1 -23, D2 ag-1 -3, D2 PAM-2 -15 and D2 ag-2 -1.
Screening O=C(NC1CCN(Cc2ccccc2)CC1)C1CCN(S(=O)(=O)c2ccc(Cl)cc2)CC1 returned D2 antagonist 33*, D2 PAM-1 -17, D2 ag-1 -6, D2 PAM-2 -14 and D2 ag-2 1.
For Cn1c(CCN2CCCCC2)nc2cc(NS(=O)(=O)c3ccc(F)cc3)ccc21 the results were D2 antagonist 32*, D2 PAM-1 -46, D2 ag-1 -4, D2 PAM-2 -18 and D2 ag-2 1.
CCOc1cccc(-c2c(C(=O)N/N=C/c3sccc3C)nnn2-c2nonc2N)c1 was read as D2 antagonist 3, D2 PAM-1 -6, D2 ag-1 2, D2 PAM-2 5 and D2 ag-2 1.
For CCn1ncc(C2=NOC(C(=O)NCc3ccc(OC)cc3)C2)c1C (centres undefined) the results were D2 antagonist 6, D2 PAM-1 -7, D2 ag-1 2, D2 PAM-2 -17 and D2 ag-2 31*.
Screening CCc1ccc(-c2cc(C)no2)cc1S(=O)(=O)NCCc1ccccc1 returned D2 antagonist 30*, D2 PAM-1 -5, D2 ag-1 4, D2 PAM-2 -1 and D2 ag-2 1.
For COc1ccc(S(=O)(=O)N2CCN(CC(O)CN3CCOCC3)CC2)cc1 (centres undefined) the results were D2 antagonist -10, D2 PAM-1 -3, D2 ag-1 -4, D2 PAM-2 20 and D2 ag-2 0.
Screening Cc1cccc(Cc2c(C)nc3c(-c4ccccc4)c(C)[nH]n3c2=O)c1 returned D2 ag-2 -1.
Screening C=CCc1cccc(C=Nc2c[nH]c(=O)[nH]c2=O)c1O returned D2 antagonist -4, D2 PAM-1 -1, D2 ag-1 0, D2 PAM-2 -1 and D2 ag-2 2.
Screening CC(Sc1nnc2ccc3ccccc3n12)C(=O)Nc1ccc(Cl)cc1 (centres undefined) returned D2 PAM-2 9 and D2 ag-2 -1.
For Cc1ccc(NC(=O)c2cc([N+](=O)[O-])ccc2NCc2cccnc2)cc1 the results were D2 antagonist 33*, D2 PAM-1 -9, D2 ag-1 -4, D2 PAM-2 -3 and D2 ag-2 -1.
For CN(C)CC/C=C1\c2ccccc2Sc2cc(F)c(Cl)cc21 the results were D2 PAM-1 -17 and D2 ag-1 -5.
For O=C(CCNC(=O)N1CC(=O)Nc2ccccc21)Nc1ccc(Br)cc1F the results were D2 antagonist 55*, D2 PAM-1 -28, D2 ag-1 -8, D2 PAM-2 0 and D2 ag-2 0.
For C=CCN1C(c2ccc(OCC)cc2)=CS/C1=C(\C#N)c1nnc2n1CCCCC2 the results were D2 antagonist 11, D2 PAM-1 9, D2 ag-1 5, D2 PAM-2 45* and D2 ag-2 0.
Cc1cc(C)c(S(=O)(=O)NCCc2sc3nc(-c4ccc(F)cc4)nn3c2C)c(C)c1 was read as D2 PAM-2 10 and D2 ag-2 2.
`C[C@@H]1CCCCO[C@H](CN(C)S(=O)(=O)c2cn(C)cn2)[C@@H](C)CN([C@H](C)CO)C(=O)c2cc(NC(=O)c3ccncc3)ccc2O1` gave D2 ag-1 -3.
For Cn1c(=O)c2ccccc2n(Cc2ccccc2Cl)c1=O the results were D2 antagonist 34*, D2 PAM-1 2, D2 ag-1 1, D2 PAM-2 7 and D2 ag-2 -1.

Bioassay records (PubChem BioAssay)
